This is an account of results in PubChem BioAssay.

Test [1] can be described thus: stimulators of nuclear beta-catenin in C2C12, primary screen, imaging, WNT3A-conditioned medium, mouse C2C12, NPC library (AID 1117326; in the data active = nuclear beta-catenin stimulation mostly above about 4.2%, no sharp cut-off; inactive = mostly below about 10%). The following applies: stronger effect = higher value.
Test [2] in a line: stimulators of insulin release from INS-1E, primary screen, cell-based, 5 mM glucose, NPC library (AID 1117329;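 active = compound raises insulin release from rat beta cells at 5 mM glucose, no numeric limit stated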). The following applies: rat INS-1E insulin secretion, at 10 µM, stronger effect = higher value.
Test [3] in a line: growth inhibition of GSK3B-pretreated HCT116 cells – cell-based, CellTiter-Glo, 0.2 to 20 µM (AID 1117336;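 active = compounds lowering colon cancer cell viability after pretreatment blocking the GSK3B kinase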). The following applies: HCT116 viability after GSK3B inhibitor, at 20 µM, stronger effect = higher value.
Test [4] can be described thus: inhibition of endothelial tube formation, primary screen, imaging, VEGF stimulated, CD31 staining, tube area, NPC library (AID 1117340;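 active = compound that reduces growth-factor-driven endothelial tube area in a mixed cell culture, no cutoff stated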). The following applies: VEGF-stimulated ADSC/ECFC co-culture, at 10 µM, stronger effect = higher value.
The nature of test [5]: glucagon-like peptide 1 release enhancers, primary assay, NCI-H716 cell line, NPC library (AID 1117341;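 active = compound raises GLP1 secretion from the human gut endocrine cells, with no numeric limit stated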). The following applies: NCI-H716 cells, at 10 µM, stronger effect = higher value.
Test [6] in a line: HCT116 colon cancer cell growth inhibition, primary screen, CellTiter-Glo luminescence, NPC library (AID 1117342;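 active = compounds that lower survival of HCT116 colon cancer cells in the luminescence readout, no numeric limit stated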). The following applies: at 20 µM (top of the series). Background: In ATP-based viability assays light output follows the ATP content of the culture.
Test [7] in a line: CellTiter-Glo luminescent readout of SW480 viability loss, NPC library primary (AID 1117343;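 active = compounds that lower viability of the colon cancer cells in the luminescence readout, with no numeric limit stated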). The settings on record: CellTiter-Glo luminescence; at 20 µM (top of the series).
Test [8] can be described thus: decreased DLD-1 cellular survival, CellTiter-Glo luminescent readout, NPC compound collection, primary HTS (AID 1117346;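 active = compounds that lower survival of DLD-1 colon cancer cells in the luminescence readout, no cutoff given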). The settings on record: DLD-1 viability, CellTiter-Glo luminescence; at 20 µM (top of the series).
The nature of test [9]: sensitizers of A549 cells to miR-34 induction, primary screen, imaging, A549 dox-inducible miR-34, nuclei and caspase counts (AID 1347080). The following applies: A549 miR-34 inducible, Hoechst nuclei count, 48 h.
Test [10] in a line: survival rescue of mitochondrial mutant cells in low glucose, primary screen, MELAS cybrids, Rieske KO mouse fibroblasts, CellTiter-Glo (AID 1508586;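 active = mean z-score across replicates of 1.96 or higher in either the MELAS or the Rieske mutant cell line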;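 note: z relative to plate mean and SD of compound and empty wells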).
The nature of test [11]: hESC survival regulators, cell-based (AID 493140; call rule not given here;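 note: cells exposed to compounds for four days before counting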). The following applies: human embryonic stem cell survival screen; stronger effect = higher value.
A short description of test [12]: liver-stage malaria parasite growth inhibition, primary screen, cell-based, HepG2, luciferase luminescence, HepG2 viability (AID 624349; in the data active = parasite load remaining mostly below about 12%, no sharp cut-off; inactive = mostly above about 10%;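 note: 100% = mean of DMSO negative control wells on the same plate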). The settings on record: P. berghei liver stage in HepG2, luciferase luminescence, concentration not given here; parasite load remaining: stronger effect = lower value; viability: measured here: HepG2 viability without parasites.
[13] abbreviates: measured here: relative caspase fold change +Dox/-Dox.
The mark [14] stands for this setting: measured here: total cells with miR-34 induction, stronger effect = lower value.
Setting [15] is: measured here: total cells without miR-34 induction.
Where [16] appears, read: MELAS cybrid survival, CellTiter-Glo 48 h, stronger effect = higher value.
[17] abbreviates: Rieske KO mouse fibroblast survival, CellTiter-Glo 72 h.

Values joined by “and” are separate entries in the source; they are usually repeats but may differ in a detail not shown here. Identical values can stand only once. Active and inactive are the calls of the source.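 Rule for the calls, unless noted: active = compounds whose cell count with miR-34 switched on is under 0.7 times the count with it off; inactive = the rest.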

Regarding `Cc1cccc(Cc2cnc[nH]2)c1C`, the nuclear beta-catenin stimulation is 7.4% (inactive) in test [1] (at 10 µM) and 8.1% in test [1] (stimulation, at 2 µM). In addition, in test [2], the insulin secretion stimulation is 0.4% (inactive). For the same compound, the viability decrease in test [3] was -41.9% (inactive). Moreover, the tube area decrease in [4] was 15.5% (inactive). Further, the GLP1 secretion stimulation in test [5] is 4.1% (inactive). In [6], the inhibition of viability is 4.37% (inactive). For the same compound, the viability decrease (inhibition) in test [7] is -5.1% (inactive); in test [8] it was -9.9% (inactive). Moreover, the fold change in test [9] (stronger effect = lower value) is 0.969 (inactive); in test [9] (setting [13]) it was 0.529. Further, the cell count in test [9] (setting [14]) worked out at 7080; in [9] (setting [15]), 7310. The z-score in test [10] (setting [16]) is 0.317 (inactive); in test [10] (setting [17]), -0.228.

What is called viability is a per cent measure of how many cells are alive, often set against a control. As for `CCC1(c2cccc(O)c2)CCCCN(C)C1` (centres undefined), the survival in [11] is 2.75 (inactive). For the same compound, the parasite load remaining in test [12] was 114% (inactive). The compound further returned a viability in test [12] of 77.7%. Also, the nuclear beta-catenin stimulation was -0.6% (inactive) in test [1] (at 10 µM) and -0.3% in test [1] (stimulation, at 2 µM). Moreover, the insulin secretion stimulation in [2] was 19.8% (inactive). The viability decrease in test [3] was 10.8% (inactive). In addition, the tube area decrease in [4] was -4.7% (inactive). Besides, the GLP1 secretion stimulation in test [5] is 1.4% (inactive). Further, the inhibition of viability in [6] is -13.6% (inactive). Further, the figures for the viability decrease (inhibition) in [7] and in test [8] were 57% (active) and 13.3% (inactive), respectively. Moreover, the fold change in [9] (stronger effect = lower value) was 0.914 (inactive) and 0.925 (inactive); in test [9] (setting [13]) it was 0.54 and 0.493. Also, the cell count was 8800 and 7600 in test [9] (setting [14]); 9630 and 8210 in [9] (setting [15]). In addition, the z-score is -0.204 (inactive) and -0.911 (inactive) in test [10] (setting [16]); -0.179 and 0.197 in [10] (setting [17]).

Take `COc1ccc2c(c1OC)CN1CCc3cc4c(cc3C1C2)OCO4` (centres undefined): the survival in [11] is 0.583 (inactive). The parasite load remaining in test [12] is 82.7% (inactive). In test [12], this compound yielded a viability of 89.1%. Further, the nuclear beta-catenin stimulation in test [1] (at 10 µM) is 2.2% (inactive); in test [1] (stimulation, at 2 µM), 2.8%. For the same compound, the insulin secretion stimulation in [2] was 1.5% (inactive). In test [3], the viability decrease is 34.2% (inactive). In addition, the tube area decrease in test [4] was 1.4% (inactive). Moreover, the GLP1 secretion stimulation in test [5] is -1% (inactive). Further, in [6], the inhibition of viability is 49.3% (inactive). The results for the viability decrease (inhibition) in test [7] and in test [8] were -5.2% (inactive) and 21.3% (inactive), respectively. Moreover, the fold change in test [9] (stronger effect = lower value) was 0.795 (inactive); in test [9] (setting [13]) it was 1.12. Besides, the cell count was 8510 in test [9] (setting [14]) and 10700 in [9] (setting [15]).

Take `O=C1OC2(c3cc(Br)c(O)cc3Oc3c2cc(Br)c(O)[c]3[Hg])c2ccccc21` (centres undefined): the parasite load remaining in test [12] was 65.8% (inactive). The same compound yielded a viability in [12] of 84.8%. Moreover, the nuclear beta-catenin stimulation is 57.5% (active) in test [1] (at 10 µM) and 3.4% in [1] (stimulation, at 2 µM). In test [2], the insulin secretion stimulation was 7.2% (inactive). For the same compound, the viability decrease in test [3] is 77.7% (active). In test [4], the tube area decrease is -234% (inactive). Further, the GLP1 secretion stimulation in test [5] was -1.4% (inactive). Further, the inhibition of viability in test [6] is 52.1% (active). The results for the viability decrease (inhibition) in test [7] and in [8] were 11.7% (inactive) and 38.2% (inactive), respectively. For the same compound, the fold change was 0.885 (inactive) in test [9] (stronger effect = lower value, cell number ratio, induced over uninduced) and 1.08 in test [9] (setting [13]). The results for the cell count in [9] (setting [14]) and in test [9] (setting [15]) were 9490 and 10700, respectively. Further, the results for the z-score in [10] (setting [16]) and in test [10] (setting [17]) were -0.831 (inactive) and 0.0245, respectively.

For the compound `O=C(NCNC(=O)NC1C(=O)NC(=O)N1CO)NC1C(=O)NC(=O)N1CO` (centres undefined), the survival in test [11] was 33.2 (inactive). Also, the parasite load remaining in [12] was 92.1% (inactive). The compound further gave a viability in test [12] of 79.2%. The nuclear beta-catenin stimulation in [1] (at 10 µM) is -1.7% (inactive); in test [1] (stimulation, at 2 µM), 0.2%. The insulin secretion stimulation in [2] was 1.2% (inactive). The viability decrease in test [3] was -3.4% (inactive). Also, the tube area decrease in test [4] was -8.4% (inactive). Further, the GLP1 secretion stimulation in [5] was -0.8% (inactive). Moreover, in test [6], the inhibition of viability was -1.8% (inactive). For the same compound, the values for the viability decrease (inhibition) in [7] and in [8] were 3.1% (inactive) and 8.4% (inactive), respectively. The fold change is 0.914 (inactive) in test [9] (stronger effect = lower value) and 0.72 in test [9] (setting [13]). Also, the figures for the cell count in test [9] (setting [14]) and in test [9] (setting [15]) were 9340 and 10200, respectively. Further, the z-score in test [10] (setting [16]) is 0.818 (inactive); in [10] (setting [17]) it was 0.0717.
